For five compounds, Percent Effect results are on record in ChEMBL document CHEMBL3988442, “University of Dundee, Small-Polar-MMV Screening Library” (2021).

For part of these data: Results with a measured potency or affinity are listed apart.

What all share (set-up): scale not given: direction of the effect not stated beside the values
The target of assay [1] is Protein translocase subunit SecA (Escherichia coli (strain K12)) (UniProt P10408). In words: Assay to Identify E. coli SecA ATPase Inhibitors. It is filed as functional. To be noted: 30 µM.
Assay [2] deals with T1, Ubiquitin-activating enzyme e1, putative (Leishmania donovani (strain BPK282A1)) (UniProt E9BSI1).
T1 sequence (whole entry): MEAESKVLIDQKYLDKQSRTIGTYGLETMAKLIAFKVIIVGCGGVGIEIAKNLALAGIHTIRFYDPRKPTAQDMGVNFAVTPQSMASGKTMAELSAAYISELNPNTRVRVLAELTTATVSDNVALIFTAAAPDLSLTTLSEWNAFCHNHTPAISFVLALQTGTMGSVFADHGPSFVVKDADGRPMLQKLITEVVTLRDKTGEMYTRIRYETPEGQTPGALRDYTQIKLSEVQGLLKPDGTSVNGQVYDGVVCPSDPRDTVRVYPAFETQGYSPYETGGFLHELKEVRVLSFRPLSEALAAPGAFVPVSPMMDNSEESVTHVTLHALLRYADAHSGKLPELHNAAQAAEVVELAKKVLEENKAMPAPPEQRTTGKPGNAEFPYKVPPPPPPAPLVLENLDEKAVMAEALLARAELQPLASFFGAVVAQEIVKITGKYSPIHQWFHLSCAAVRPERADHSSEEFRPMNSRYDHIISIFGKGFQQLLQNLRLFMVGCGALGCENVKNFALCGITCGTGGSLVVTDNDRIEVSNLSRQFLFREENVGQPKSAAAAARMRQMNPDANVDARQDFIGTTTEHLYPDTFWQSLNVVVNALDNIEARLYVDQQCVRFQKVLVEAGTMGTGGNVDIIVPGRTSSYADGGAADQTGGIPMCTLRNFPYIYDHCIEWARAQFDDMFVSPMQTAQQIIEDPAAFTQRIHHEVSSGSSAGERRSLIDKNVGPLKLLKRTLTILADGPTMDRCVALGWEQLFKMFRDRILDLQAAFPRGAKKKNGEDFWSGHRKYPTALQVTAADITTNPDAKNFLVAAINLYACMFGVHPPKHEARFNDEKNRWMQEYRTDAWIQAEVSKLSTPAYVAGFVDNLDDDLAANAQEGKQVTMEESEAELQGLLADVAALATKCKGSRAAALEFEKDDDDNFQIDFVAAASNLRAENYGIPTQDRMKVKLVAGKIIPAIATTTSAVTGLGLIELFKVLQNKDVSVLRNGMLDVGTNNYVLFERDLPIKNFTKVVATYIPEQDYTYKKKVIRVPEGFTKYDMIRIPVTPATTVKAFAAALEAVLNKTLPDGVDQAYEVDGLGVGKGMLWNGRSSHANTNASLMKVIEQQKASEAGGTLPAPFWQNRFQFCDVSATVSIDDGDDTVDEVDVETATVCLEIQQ
In words: Leishmania donovani Ubiquitin Activating Enzyme (LdE1). It is filed as functional. To be noted: 30 µM.

The target in assay [3] is T2, Aspartate--tRNA(Asp/Asn) ligase (Mycobacterium tuberculosis (strain ATCC 25618 / H37Rv)) (UniProt P9WFW3). Note: in the data most compounds retested in dose-response had high values.
T2 sequence (whole entry): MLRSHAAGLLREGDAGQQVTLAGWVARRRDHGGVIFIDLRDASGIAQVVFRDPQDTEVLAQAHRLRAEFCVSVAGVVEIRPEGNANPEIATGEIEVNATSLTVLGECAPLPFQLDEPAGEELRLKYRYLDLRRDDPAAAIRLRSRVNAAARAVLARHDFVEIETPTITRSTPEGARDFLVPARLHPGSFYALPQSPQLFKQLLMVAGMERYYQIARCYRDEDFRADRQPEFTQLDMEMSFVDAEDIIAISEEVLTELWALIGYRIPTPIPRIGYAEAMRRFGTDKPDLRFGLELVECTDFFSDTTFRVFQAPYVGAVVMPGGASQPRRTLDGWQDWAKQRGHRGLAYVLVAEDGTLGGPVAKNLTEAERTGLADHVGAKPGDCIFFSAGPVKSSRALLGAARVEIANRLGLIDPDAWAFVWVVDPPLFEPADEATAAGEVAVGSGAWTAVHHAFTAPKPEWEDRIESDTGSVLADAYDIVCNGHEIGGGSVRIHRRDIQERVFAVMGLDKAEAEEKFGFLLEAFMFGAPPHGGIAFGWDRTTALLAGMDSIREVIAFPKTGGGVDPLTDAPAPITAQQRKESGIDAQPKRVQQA
The assay can be described thus: Assay for Asp RNA synthetase-1 from Mycobacterium tuberculosis. It is filed as functional. Particulars: 30 µM.

The target of assay [4] is Sialic acid-binding Ig-like lectin 9 (Homo sapiens) (UniProt Q9Y336). The assay can be described thus: Hs-Siglec9 ALPHAscreen SOP 20170721. Particulars: 10 µM. (Alpha assays give light when donor and acceptor beads are brought close together.)
The next assay deals with Trypanosoma cruzi. In words: Trypanosoma cruzi phosphomannomutase and mannose-1-phosphate guanylyltransferase assay. In kind it is functional. To be noted: 10 µM.
Assay [5] addresses T3, Arginase-2, mitochondrial (Homo sapiens) (UniProt P78540).
T3 sequence (whole entry): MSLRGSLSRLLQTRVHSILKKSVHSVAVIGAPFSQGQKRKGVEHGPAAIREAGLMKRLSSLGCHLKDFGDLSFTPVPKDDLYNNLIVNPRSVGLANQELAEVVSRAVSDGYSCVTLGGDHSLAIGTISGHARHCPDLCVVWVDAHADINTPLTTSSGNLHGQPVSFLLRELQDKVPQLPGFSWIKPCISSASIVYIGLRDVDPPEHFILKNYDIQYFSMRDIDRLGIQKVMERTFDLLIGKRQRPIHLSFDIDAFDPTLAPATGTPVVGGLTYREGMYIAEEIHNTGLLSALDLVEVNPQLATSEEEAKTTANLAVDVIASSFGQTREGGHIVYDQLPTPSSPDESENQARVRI
The assay can be described thus: in vitro enzyme assay to detect the production of urea directly proportional to the activity of Arginase II. Note: in the data most compounds retested in dose-response had high values. It is filed as functional. To be noted: 33.3 µM.

The target of assay [6] is T4, Proteasome subunit beta (Trypanosoma cruzi) (UniProt O96673).
T4 sequence (whole entry): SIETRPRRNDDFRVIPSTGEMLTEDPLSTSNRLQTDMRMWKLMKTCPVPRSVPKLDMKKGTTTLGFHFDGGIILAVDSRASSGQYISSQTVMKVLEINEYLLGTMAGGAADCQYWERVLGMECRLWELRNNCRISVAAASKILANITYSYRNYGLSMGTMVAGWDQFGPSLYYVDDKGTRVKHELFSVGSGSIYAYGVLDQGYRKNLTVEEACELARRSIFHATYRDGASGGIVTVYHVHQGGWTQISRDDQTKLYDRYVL
The assay can be described thus: Trypanosoma cruzi proteasome chymotrypsin-like activity (TcProtChymo) assay. Note: in the data most compounds retested in dose-response had high values. In kind it is functional. Particulars: 9.37 µM.

For the next assay, the species on record is Homo sapiens. The assay can be described thus: To identify inhibition of the IFN signalling (Jak-Stat) pathway via expression of an eGFP reporter gene under the control of an IFN-stimulated response element (ISRE) containing MxA promoter. Particulars: 30 µM. It is filed as functional.
The target of assay [7] is Shiga toxin 2 (Escherichia coli O157:H7) (UniProt P09385+P09386). The assay can be described thus: E. coli 0.157:H7 Shiga Toxin SOP - stx2 screening assay. To be noted: 30 µM. In kind it is functional.
Assay [8] deals with T5, Tyrosyl-tRNA synthetase, putative (Trypanosoma cruzi (strain CL Brener)) (UniProt Q4DSP6).
T5 sequence (whole entry): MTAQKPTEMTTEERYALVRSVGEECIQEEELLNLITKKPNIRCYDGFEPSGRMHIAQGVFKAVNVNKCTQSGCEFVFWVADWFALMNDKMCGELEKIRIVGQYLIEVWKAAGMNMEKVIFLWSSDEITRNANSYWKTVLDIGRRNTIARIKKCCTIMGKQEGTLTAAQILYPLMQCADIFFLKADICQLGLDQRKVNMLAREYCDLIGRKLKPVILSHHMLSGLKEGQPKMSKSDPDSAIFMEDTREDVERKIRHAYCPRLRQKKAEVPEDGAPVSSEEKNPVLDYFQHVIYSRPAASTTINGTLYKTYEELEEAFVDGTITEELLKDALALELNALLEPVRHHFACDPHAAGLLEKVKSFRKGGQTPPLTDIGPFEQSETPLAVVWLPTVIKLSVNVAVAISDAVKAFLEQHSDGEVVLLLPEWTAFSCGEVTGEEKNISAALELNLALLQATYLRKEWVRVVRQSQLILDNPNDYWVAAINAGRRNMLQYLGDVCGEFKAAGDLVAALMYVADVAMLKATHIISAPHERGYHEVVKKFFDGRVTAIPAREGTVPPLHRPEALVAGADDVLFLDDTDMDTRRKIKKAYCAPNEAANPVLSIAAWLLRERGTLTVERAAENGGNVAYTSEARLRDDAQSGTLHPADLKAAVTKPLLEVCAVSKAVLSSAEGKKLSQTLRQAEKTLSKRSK
The assay can be described thus: Trypanosoma cruzi tyrosyl tRNA synthetase (TcYRS) _High Tyrosine SOP. Note: in the data most compounds retested in dose-response had high values. In kind it is functional. Particulars: 30 µM.

The target of assay [9] is T5, Tyrosyl-tRNA synthetase, putative (Trypanosoma cruzi (strain CL Brener)). The assay can be described thus: Trypanosoma cruzi tyrosyl tRNA synthetase (TcYRS) SOP. To be noted: 30 µM. In kind it is functional.
The target in assay [10] is Chromo domain-containing protein 1 (Saccharomyces cerevisiae (strain ATCC 204508 / S288c) (Baker's yeast)) (UniProt P32657). In words: ScCHD-1 Enzyme Inhibition Assay. Note: in the data most compounds retested in dose-response had high values. It is filed as functional. To be noted: 30 µM.
Assay [11] addresses AMP-activated protein kinase, AMPK (Homo sapiens) (UniProt P54646+O43741+P54619+Q9UGJ0+Q9Y478+Q13131+Q9UGI9). The assay can be described thus: AMP-dependent Kinase enzyme assay. An in vitro enzyme assay that detects ADP turnover that is directly proportional to AMPK activity. This uses naive AMPK that is activated during the assay with MK-8722. In kind it is functional. To be noted: 30 µM.

Sialic acid-binding Ig-like lectin 9 (Homo sapiens), sequence (Q9Y336 whole entry): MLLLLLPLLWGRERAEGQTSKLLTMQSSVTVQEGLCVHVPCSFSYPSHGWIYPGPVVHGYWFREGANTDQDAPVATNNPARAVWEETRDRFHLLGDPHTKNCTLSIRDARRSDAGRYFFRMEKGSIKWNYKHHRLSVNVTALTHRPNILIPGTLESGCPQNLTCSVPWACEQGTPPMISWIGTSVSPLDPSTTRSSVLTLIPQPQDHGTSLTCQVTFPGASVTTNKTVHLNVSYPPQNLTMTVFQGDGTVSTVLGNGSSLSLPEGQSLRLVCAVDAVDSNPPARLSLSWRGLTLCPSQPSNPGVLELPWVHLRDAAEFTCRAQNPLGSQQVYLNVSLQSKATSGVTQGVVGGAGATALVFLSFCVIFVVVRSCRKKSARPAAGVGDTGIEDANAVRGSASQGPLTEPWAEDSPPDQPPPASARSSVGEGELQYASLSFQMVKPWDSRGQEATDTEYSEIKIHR
Chromo domain-containing protein 1 (Saccharomyces cerevisiae (strain ATCC 204508 / S288c) (Baker's yeast)), sequence (P32657 whole entry, the tested form may be a part): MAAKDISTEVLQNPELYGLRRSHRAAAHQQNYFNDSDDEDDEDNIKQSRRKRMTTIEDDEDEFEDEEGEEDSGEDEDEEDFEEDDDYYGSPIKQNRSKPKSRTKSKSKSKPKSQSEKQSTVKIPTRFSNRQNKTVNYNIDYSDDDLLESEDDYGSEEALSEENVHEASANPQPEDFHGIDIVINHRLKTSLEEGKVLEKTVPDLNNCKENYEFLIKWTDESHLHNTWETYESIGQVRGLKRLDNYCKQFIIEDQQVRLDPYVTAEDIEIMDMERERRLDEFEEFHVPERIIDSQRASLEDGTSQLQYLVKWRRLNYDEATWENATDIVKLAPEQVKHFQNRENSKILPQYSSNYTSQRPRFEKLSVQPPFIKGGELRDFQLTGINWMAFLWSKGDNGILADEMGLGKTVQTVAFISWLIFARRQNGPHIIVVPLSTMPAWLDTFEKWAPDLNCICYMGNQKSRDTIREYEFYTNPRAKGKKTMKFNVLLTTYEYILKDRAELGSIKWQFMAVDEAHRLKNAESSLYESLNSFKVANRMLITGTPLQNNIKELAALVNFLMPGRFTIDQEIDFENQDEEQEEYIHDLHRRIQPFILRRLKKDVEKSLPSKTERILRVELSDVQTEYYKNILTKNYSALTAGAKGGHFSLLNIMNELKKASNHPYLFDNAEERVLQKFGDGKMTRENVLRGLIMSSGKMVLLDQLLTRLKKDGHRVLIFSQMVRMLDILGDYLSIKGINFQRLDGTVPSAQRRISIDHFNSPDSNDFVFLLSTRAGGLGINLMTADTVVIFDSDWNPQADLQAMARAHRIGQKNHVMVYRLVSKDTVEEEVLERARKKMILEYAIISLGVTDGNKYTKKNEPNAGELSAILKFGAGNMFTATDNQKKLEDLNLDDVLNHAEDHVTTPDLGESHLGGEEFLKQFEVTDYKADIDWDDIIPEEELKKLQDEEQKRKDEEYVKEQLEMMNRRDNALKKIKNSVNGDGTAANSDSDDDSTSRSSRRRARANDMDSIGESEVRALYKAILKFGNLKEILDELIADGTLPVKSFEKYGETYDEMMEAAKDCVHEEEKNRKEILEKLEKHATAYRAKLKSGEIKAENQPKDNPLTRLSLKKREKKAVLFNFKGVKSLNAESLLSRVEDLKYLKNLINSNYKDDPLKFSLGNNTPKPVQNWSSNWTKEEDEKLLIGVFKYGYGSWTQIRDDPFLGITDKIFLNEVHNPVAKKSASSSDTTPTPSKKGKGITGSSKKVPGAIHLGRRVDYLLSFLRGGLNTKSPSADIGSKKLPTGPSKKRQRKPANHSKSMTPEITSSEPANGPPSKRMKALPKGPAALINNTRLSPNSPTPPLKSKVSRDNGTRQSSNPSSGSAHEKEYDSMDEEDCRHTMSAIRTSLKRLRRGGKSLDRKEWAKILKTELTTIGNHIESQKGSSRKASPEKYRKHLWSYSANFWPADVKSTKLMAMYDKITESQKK
Protein translocase subunit SecA (Escherichia coli (strain K12)), sequence (P10408 whole entry): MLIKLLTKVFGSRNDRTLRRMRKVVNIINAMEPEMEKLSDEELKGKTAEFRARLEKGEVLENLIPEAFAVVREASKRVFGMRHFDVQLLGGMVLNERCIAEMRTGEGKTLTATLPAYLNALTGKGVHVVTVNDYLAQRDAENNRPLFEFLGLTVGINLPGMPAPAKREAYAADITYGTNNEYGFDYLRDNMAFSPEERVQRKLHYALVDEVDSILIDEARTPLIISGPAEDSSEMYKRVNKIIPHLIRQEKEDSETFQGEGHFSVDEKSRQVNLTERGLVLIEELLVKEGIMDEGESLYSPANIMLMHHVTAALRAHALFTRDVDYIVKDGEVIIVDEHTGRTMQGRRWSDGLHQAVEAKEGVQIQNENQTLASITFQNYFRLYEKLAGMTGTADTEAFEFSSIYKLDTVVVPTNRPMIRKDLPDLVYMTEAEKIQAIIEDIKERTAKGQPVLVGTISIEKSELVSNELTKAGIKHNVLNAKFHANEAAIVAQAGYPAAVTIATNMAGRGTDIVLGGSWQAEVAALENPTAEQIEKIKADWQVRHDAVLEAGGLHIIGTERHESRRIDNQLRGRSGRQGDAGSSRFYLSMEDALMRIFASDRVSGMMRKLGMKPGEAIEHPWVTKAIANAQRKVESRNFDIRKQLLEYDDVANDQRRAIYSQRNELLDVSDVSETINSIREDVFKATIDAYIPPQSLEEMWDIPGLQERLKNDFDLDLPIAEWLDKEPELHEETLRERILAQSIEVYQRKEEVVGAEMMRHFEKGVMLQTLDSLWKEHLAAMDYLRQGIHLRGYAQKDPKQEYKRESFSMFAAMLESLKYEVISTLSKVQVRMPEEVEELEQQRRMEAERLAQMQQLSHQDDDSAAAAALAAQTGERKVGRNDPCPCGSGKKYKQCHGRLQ

Regarding `Cc1cccc(CN2C(=O)C[C@H]3[C@@H]2CCN3CC2CC2)n1`, the Percent Effect in [1] is -1.8%; in [2], -22.1%; in assay [3], 3.32%; in assay [4], 2.35%; in the assay with Trypanosoma cruzi, 0.563%; in [5], 1.83%. For the same compound, the Percent Effect in assay [6] is 12.3%; in the assay filed under Homo sapiens, -5.79%; in assay [7], 4.71%; in assay [8], 12.6%; in assay [9], 12.5%; in [10], -5.44%.
In the case of `O=C(C1CC(=O)N(c2ccccc2Br)C1)N1CCC2(CC1)OCCO2` (stereo not given), the Percent Effect is -3.76% in assay [1]; -10.7% in assay [2]; 2.47% in [3]; -5.79% in [11]; -2.82% in [4]; -3.21% in the assay with Trypanosoma cruzi. Also, the Percent Effect in assay [5] is 2.6%; in assay [6] it was 11.2%; in the assay listed under Homo sapiens, 0.465%; in assay [8], 1.64%; in [9], 8.64%; in assay [10] it was -2.41%.
For `COCCN1CCN(Cc2ccncc2)[C@H]2CS(=O)(=O)C[C@H]21`, the Percent Effect is -10.2% in assay [1]; 10.8% in assay [2]; -1.29% in assay [3]; 17.6% in assay [4]; 6.3% in the assay with Trypanosoma cruzi; 16.4% in assay [5]. For the same compound, the Percent Effect in [6] is 5.99%; in the assay filed under Homo sapiens it was 6.91%; in assay [7], 11.1%; in assay [8], 4.79%; in assay [9], 14.6%; in [10] it was -4.57%.
Consider `O=C1CO[C@@H]2CN(Cc3cccs3)C[C@H]2N1Cc1ccncc1`, for which the Percent Effect in [1] was -2.47%; in assay [2], 14.3%; in assay [3] it was 9.56%; in [4], -8.26%; in the assay on Trypanosoma cruzi, -2.63%; in assay [5] it was 10.9%. The Percent Effect in assay [6] is 21.8%; in the assay listed under Homo sapiens, -2.63%; in assay [7], -17.5%; in assay [8] it was 12.1%; in assay [9] it was 10.3%; in assay [10], 3.61%.
Take `CNCCc1nc2cc(Cl)ccc2[nH]1`: the Percent Effect in assay [1] was -7.19%; in assay [2] it was 0%; in assay [3], 0.126%; in [11] it was 1.26%; in assay [4], -5.75%; in the assay on Trypanosoma cruzi it was -7.11%. In addition, the Percent Effect in assay [5] is -3.65%; in [6] it was 5.58%; in the assay filed under Homo sapiens, 5.87%; in [8] it was -4.92%; in assay [9], -6.17%; in assay [10], 0.639%.
